# Inconclusive results are not listed. Active and inactive are the calls of the source.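 Rule for the calls, unless noted: active = binding below the plate cutoff, the plate median minus 3 SD, with a reading above zero; inconclusive = below the plate cutoff but reading exactly zero; inactive = the rest.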
# Legend:
# [1] = rapamycin-like changes in RPL19A-GFP expression – cell-based, S. cerevisiae, multiplex flow cytometry, primary screen (AID 1862; in the data active = percent of DMSO control GFP below about 86%;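 note: lower values mimic rapamycin by blocking the RPL19A rise seen in DMSO cells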); details: S. cerevisiae RPL19A-GFP strain, flow cytometry fluorescence, 3 h; at 10 µM; stronger effect = lower value
# [2] = TOR pathway GLN3 branch reporter MEP2-GFP changes – S. cerevisiae, multiplex flow cytometry, primary screen (AID 1867;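 active = GFP response, as percent of the DMSO control, above the screen-wide mean plus 3 SD, about 139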;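 note: median GFP channel fluorescence of barcode-gated MEP2-GFP cells measured by flow cytometry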); details: S. cerevisiae MEP2-GFP strain, 3 h, at 10 µM, stronger effect = higher value, 100% means same as DMSO wells
# [3] = TOR pathway RTG branch CIT2 reporter changes – S. cerevisiae, GFP fusion, multiplex flow cytometry, primary screen (AID 1870;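 active = percent response above a set limit, the screen-wide mean plus 3 SD, cut at about 130% in these data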;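 note: barcoded CIT2-GFP strain pooled with four other GFP strains with rapamycin as positive control; median GFP fluorescence per well over plate mean of DMSO wells so 100% = DMSO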); details: S. cerevisiae CIT2-GFP expression, 3 h, at 10 µM, stronger effect = higher value
# [4] = TOR pathway LAP4-GFP level changes – S. cerevisiae, multiplex flow cytometry, primary screen (AID 1873;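 active = GFP signal, as percent of the solvent control, above the screen mean plus 3 SD, about 149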); details: S. cerevisiae LAP4-GFP expression, 3 h, at 10 µM, stronger effect = higher value
# [5] = reduced mouse 2C T cell binding to pMHC/ICAM-1 vesicles – MLPCN validation set, flow cytometry, LFA-1/ICAM-1 modulator project, pilot screen (AID 2523;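 active = response below a set limit, under 55% cells CD8-positive and vesicle-bound, and CD8 cells' 90th-percentile brightness under 279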;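 for vesicle binding response: mean PE anti-B7-1 fluorescence of CD8+ cells relative to row control; 100% = QL9-loaded vesicles with DMSO vehicle in the same plate row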); details: 2C mouse CD8+ T cells, at 7 µM, stronger effect = lower value; double positive events: measured here: CD8+/vesicle+ event percentage
# [6] = target: Integrin beta-1 (Homo sapiens) + Integrin alpha-4 (Homo sapiens) (UniProt P13612+P05556); assay: alpha4beta1 integrin LIBS antibody binding reduction – U937 cells, HUTS-21 mAb, flow cytometry, validation set, VLA-4 allosteric modulator project, pilot screen (AID 2674;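 active = inhibition above 50%, about 3 SD of the validation set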;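 note: antibody binding induced by the VLA-4 ligand LDV present at three times its Kd; 0% = LDV ligand with antibody and no compound and 100% = antibody without LDV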); details: HUTS-21 LIBS mAb binding, at 6.7 µM, stronger effect = higher value, binding induced by LDV ligand
# Chain of Integrin beta-1 (Homo sapiens) + Integrin alpha-4 (Homo sapiens) (P05556 whole entry, looked up): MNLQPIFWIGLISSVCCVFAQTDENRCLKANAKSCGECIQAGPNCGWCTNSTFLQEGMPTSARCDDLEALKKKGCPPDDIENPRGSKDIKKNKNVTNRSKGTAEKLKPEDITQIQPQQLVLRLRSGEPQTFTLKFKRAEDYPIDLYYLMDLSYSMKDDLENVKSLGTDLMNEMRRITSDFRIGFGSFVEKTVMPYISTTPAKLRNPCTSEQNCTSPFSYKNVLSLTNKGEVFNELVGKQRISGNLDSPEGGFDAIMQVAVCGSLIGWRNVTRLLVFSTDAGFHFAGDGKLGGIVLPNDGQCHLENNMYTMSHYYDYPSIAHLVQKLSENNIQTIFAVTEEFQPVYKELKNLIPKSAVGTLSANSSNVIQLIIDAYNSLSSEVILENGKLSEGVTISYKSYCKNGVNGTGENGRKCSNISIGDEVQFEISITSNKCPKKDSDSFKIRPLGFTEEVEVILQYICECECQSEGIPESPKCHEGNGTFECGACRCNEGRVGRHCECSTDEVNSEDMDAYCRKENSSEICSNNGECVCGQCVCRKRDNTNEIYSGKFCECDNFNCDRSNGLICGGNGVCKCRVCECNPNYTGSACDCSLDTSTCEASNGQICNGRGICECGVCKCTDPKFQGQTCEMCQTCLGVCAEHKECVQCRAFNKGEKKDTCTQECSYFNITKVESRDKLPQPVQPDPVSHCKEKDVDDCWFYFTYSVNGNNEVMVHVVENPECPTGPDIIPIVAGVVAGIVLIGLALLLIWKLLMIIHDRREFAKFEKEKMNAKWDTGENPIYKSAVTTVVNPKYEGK
# Chain of Integrin beta-1 (Homo sapiens) + Integrin alpha-4 (Homo sapiens) (P13612 whole entry, looked up): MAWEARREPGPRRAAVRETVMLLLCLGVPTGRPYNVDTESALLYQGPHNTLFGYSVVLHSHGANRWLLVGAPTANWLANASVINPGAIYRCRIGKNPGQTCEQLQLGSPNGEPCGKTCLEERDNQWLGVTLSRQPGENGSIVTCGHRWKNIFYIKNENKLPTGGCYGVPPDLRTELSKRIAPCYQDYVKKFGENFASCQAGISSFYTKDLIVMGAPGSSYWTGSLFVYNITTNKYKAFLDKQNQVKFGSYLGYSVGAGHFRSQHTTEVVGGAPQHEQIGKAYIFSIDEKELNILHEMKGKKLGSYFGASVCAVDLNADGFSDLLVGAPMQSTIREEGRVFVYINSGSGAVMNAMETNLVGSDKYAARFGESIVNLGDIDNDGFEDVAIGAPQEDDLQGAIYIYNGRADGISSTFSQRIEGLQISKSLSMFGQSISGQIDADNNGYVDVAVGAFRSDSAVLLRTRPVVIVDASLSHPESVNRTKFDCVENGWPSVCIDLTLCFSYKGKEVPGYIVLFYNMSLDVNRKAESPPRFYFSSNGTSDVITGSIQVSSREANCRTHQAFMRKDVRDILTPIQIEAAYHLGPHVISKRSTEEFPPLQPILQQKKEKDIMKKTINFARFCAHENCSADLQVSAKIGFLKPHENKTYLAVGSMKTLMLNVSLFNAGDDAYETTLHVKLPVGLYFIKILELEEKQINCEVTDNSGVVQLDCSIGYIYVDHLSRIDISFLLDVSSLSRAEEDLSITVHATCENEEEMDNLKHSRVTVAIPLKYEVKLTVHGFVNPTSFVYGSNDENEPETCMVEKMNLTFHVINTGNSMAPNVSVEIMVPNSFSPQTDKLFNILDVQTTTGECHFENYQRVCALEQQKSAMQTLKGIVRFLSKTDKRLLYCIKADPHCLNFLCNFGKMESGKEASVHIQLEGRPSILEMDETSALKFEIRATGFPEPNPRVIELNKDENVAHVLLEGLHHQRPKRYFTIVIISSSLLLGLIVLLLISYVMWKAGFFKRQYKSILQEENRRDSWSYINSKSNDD
# [7] = calorie-restriction mimetic ROS inhibitors, yeast – validation compound set, pilot screen (AID 2706;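 active = superoxide response below 65% of plate, a cut near 3 SD across the whole screen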;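 note: yeast exposed to compound for one week at 30 degrees C before staining; 100% = mean of all compound wells on the same plate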); details: S. cerevisiae aging, superoxide DHE fluorescence; at 10 µM, stronger effect = lower value
# [8] = target: Beta-adrenergic receptor kinase 1 (Homo sapiens) (UniProt P25098); assay: GRK2 binders displacing RNA aptamer, biochemical, validation, human GRK2, bead flow cytometry (AID 488806;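 active = aptamer binding inhibition above 30%, about 3 SD of noise from non-fluorescent compounds; inactive = inhibition at or below 30%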); details: bead-bound GRK2, FAM-aptamer displacement, at 10 µM, stronger effect = higher value
# Chain of Beta-adrenergic receptor kinase 1 (Homo sapiens) (P25098 whole entry, looked up): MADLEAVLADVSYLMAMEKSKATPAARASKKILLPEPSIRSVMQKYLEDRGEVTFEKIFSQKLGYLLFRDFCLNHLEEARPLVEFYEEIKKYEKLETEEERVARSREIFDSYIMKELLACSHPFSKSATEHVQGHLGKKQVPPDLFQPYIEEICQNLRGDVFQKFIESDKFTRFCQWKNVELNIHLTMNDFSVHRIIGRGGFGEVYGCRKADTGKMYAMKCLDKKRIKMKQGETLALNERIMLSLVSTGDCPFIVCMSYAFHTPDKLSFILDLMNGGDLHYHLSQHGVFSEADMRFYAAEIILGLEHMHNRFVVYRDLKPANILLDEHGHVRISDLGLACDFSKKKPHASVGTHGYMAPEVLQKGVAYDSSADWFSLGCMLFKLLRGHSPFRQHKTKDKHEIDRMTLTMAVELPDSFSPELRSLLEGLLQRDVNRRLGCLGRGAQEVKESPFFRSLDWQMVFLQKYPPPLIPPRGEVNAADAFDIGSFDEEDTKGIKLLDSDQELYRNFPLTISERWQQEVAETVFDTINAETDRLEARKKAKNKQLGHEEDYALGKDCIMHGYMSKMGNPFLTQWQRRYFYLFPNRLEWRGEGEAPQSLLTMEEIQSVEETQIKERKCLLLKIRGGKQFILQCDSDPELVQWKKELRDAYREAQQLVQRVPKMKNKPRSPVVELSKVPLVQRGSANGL
# [9] = target: Beta-2 adrenergic receptor (Homo sapiens) (UniProt P07550); assay: agonist-induced loss of surface beta2AR – cell-based, FAP fluorogen, flow cytometry, validation set, pilot screen (AID 504459;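 active = percent response above 42, roughly 3 SD of non-fluorescent test compounds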;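 note: agonist-driven loss of surface beta2AR via internalization measured by FAP dye flow cytometry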); details: Am2.2-beta2AR cells, at 10 µM, stronger effect = higher value
# Chain of Beta-2 adrenergic receptor (Homo sapiens) (P07550 whole entry, looked up): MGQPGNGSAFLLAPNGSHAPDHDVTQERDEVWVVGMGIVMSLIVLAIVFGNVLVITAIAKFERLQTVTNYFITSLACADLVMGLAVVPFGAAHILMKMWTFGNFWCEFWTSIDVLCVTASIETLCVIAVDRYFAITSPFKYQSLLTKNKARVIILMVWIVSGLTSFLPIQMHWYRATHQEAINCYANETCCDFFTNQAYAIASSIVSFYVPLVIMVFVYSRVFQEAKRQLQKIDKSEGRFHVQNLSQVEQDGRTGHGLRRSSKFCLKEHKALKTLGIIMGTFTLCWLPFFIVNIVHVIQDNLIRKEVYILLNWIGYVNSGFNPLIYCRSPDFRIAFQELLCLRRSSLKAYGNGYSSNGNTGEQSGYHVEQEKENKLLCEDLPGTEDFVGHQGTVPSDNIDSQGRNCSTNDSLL
# [10] = target: AP-2 complex subunit beta (Homo sapiens) (UniProt P63010); assay: beta-arrestin/AP2 interaction blockers – biochemical, validation set, GST-AP2 beads, flow cytometry, pilot screen (AID 504541;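 active = inhibition above 54%, about 3 SD of non-fluorescent compounds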;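 note: AP2 carries R879A mutation and is captured from E. coli lysate; bead-bound FITC arrestin peptide fluorescence measuring arrestin peptide binding to AP2; 0% = DMSO wells and 100% = excess unlabeled arrestin peptide control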); details: FITC arrestin peptide, at 10 µM, stronger effect = higher value, AP2 beta2 appendage fragment, R879A mutant
# Chain of AP-2 complex subunit beta (Homo sapiens) (P63010 whole entry, looked up, the tested form may be a part, one chain of several): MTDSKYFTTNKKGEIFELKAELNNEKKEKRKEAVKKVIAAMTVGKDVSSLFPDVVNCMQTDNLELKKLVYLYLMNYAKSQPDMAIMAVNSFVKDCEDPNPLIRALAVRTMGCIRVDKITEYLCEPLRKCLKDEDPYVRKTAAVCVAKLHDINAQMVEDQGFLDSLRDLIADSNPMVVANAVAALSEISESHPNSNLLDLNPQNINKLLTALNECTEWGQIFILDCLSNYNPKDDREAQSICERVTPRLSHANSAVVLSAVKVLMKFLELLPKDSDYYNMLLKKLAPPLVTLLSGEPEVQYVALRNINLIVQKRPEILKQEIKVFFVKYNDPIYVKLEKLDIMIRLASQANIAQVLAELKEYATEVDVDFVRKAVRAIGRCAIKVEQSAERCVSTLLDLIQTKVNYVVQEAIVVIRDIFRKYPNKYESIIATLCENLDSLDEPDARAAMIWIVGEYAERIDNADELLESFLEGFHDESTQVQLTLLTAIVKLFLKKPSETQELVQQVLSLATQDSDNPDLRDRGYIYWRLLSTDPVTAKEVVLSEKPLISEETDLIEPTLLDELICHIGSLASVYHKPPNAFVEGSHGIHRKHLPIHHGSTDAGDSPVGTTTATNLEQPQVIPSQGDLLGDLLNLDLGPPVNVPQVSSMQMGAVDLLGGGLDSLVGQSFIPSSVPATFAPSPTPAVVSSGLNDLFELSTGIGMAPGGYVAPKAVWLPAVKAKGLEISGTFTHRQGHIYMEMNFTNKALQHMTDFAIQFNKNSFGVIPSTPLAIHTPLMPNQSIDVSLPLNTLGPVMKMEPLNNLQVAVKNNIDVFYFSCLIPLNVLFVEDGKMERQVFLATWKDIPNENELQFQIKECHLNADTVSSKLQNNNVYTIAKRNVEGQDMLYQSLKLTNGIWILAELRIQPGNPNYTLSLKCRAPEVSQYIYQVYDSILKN
# [11] = cytosolic pH regulators acting via V-ATPase – S. cerevisiae, pHLuorin, HTS validation (AID 504600; in the data active = response above about 15%;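 note: plate controls were DMSO for no effect and reference compound for full effect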); details: V-ATPase proton transport, at 10 µM, stronger effect = higher value
# [12] = system: anti-desmoglein-3 scFv antibody binding to human DSG3; assay: blockers of pathogenic pemphigus antibody–desmoglein-3 binding – biochemical, validation compound set, bead-based, flow cytometry, pilot screen (AID 588368); details: Protein G beads, DSG3-Fc, scFv-GFP binding, at 10 µM, stronger effect = lower value;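 note: signal is the median channel fluorescence of bead-bound GFP antibody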
# [13] = Nile Red efflux blockade in pump-expressing yeast – validation compound set, multiplex, phenotypic, pilot screen (AID 588506;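 active = efflux inhibition above 0.42, the validation set average plus 4 SD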;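 note: Nile Red retained in cells so higher fluorescence means more efflux inhibition; 0 = negative control wells and 1 = enniatin B 25 µM full block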); details: S. cerevisiae pump-expressing triplex, Nile Red efflux flow cytometry; at 10 µM; stronger effect = higher value; the pumps come from Candida albicans
# [14] = target: ATP-binding cassette sub-family B member 6 (Homo sapiens) (UniProt Q9NP58); assay: blockers of ABCB6-driven porphyrin uptake – K562-ABCB6 cells, flow cytometry, validation set, pilot screen (AID 588550;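 active = inhibition above the screen-wide mean plus 3 SD, about 51%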;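 note: 0% = DMSO wells and 100% = benzethonium chloride 70 µM positive control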); details: K562-ABCB6 porphyrin accumulation, 1 h, at 10 µM, stronger effect = higher value
# Chain of ATP-binding cassette sub-family B member 6 (Homo sapiens) (Q9NP58 whole entry, looked up): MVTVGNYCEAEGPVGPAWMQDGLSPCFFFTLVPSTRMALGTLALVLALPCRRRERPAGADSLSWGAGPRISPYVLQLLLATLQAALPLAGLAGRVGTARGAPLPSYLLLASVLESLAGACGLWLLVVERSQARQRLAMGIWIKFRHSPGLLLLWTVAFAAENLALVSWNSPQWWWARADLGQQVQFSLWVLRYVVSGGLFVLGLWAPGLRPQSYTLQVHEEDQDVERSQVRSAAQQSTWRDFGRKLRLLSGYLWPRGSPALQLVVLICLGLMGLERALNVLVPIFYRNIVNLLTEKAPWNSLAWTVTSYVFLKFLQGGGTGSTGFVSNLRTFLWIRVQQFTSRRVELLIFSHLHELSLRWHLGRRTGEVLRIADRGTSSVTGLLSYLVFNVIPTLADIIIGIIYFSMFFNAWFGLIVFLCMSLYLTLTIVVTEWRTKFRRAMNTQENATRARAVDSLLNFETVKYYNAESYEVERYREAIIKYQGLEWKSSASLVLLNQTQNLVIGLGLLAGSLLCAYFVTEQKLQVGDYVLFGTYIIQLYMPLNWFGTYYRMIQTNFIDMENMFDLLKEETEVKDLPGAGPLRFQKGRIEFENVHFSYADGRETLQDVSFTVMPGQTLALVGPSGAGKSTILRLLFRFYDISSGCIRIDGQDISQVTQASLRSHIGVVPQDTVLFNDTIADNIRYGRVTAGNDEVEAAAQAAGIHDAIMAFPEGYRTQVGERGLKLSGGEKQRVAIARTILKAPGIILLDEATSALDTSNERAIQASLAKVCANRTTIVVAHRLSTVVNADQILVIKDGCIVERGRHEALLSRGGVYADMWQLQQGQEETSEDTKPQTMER
# [15] = AML differentiation inducers, ER-HoxA9 marrow cells – cell-based, GFP/MAC1 double positive, flow cytometry, validation set, primary screen (AID 588685;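 active = differentiation response of at least 50%, scaled between solvent and reference control, from cells with both markers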;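 note: compound exposure lasts four days before antibody staining and flow analysis; 0% = DMSO wells and 100% = 5 µM fulvestrant positive control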); details: stronger effect = higher value, normalized: vehicle 0, fulvestrant 100
# [16] = yeast AGP1-GFP level changes, GLN3 branch – cell-based, multiplex flow cytometry, S. cerevisiae, primary screen (AID 1887;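 active = GFP signal above the screen-wide mean plus 3 SD, that is over about 124.5% of the solvent control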;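 note: AGP1-GFP fusion strain of S. cerevisiae within a five-strain barcoded multiplex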); details: 3 h, at 10 µM, stronger effect = higher value
SMILES,percent of DMSO control GFP [1],GFP response vs DMSO [2],percent response of DMSO control [3],GFP response vs DMSO [4],double positive events [5],vesicle binding response [5],inhibition [6],superoxide response (% of plate) [7],aptamer binding inhibition [8],response [9],inhibition [10],response [11],binding (% of control) [12],efflux inhibition (fraction of control) [13],inhibition [14],differentiation response [15],"GFP response, % of DMSO [16]"
COc1cccc(N2C(=O)[C@H]3C(C(=O)c4cnccn4)=NN[C@H]3C2=O)c1,93.5% (inactive),123% (inactive),111% (inactive),79.8% (inactive),63.5%,191% (inactive),14.2% (inactive),106% (inactive),2% (inactive),-6.07% (inactive),-1.17% (inactive),-1.86% (inactive),98.9% (inactive),-0.13 (inactive),8% (inactive),-4.91% (inactive),–
COc1cc(/C=C/C(=O)N2CCCC2)cc(OC)c1OC,106% (inactive),–,107% (inactive),76.9% (inactive),61.5%,29.3% (inactive),6.81% (inactive),95.8% (inactive),5% (inactive),-5.19% (inactive),-0.17% (inactive),0.86% (inactive),95.1% (inactive),0.02 (inactive),-1% (inactive),12.9% (inactive),100% (inactive)
C=CCc1cc(Cl)ccc1OCCOCCN(C)C,103% (inactive),–,108% (inactive),75.2% (inactive),60%,144% (inactive),-4.52% (inactive),98.8% (inactive),4% (inactive),3.31% (inactive),-5.37% (inactive),-5.95% (inactive),102% (inactive),-0.17 (inactive),1% (inactive),16.8% (inactive),88.5% (inactive)
c1ccc2c(c1)CCCC2C1=NCCN1 (centres undefined),98.2% (inactive),–,102% (inactive),108% (inactive),69.5%,263% (inactive),-15.6% (inactive),82.6% (inactive),-1% (inactive),-24.5% (inactive),-7.04% (inactive),1.56% (inactive),101% (inactive),-0.04 (inactive),19% (inactive),8.8% (inactive),110% (inactive)
Cc1ccc(S(=O)(=O)Nc2ccc(S(=O)(=O)Nc3cc(C)nc(C)n3)cc2)cc1,91.1% (inactive),120% (inactive),108% (inactive),78.1% (inactive),76%,256% (inactive),23.9% (inactive),89.7% (inactive),0% (inactive),1.77% (inactive),-0.21% (inactive),15% (inactive),101% (inactive),-0.35 (inactive),6% (inactive),26.2% (inactive),–
CC1CCCc2sc3ncn(N)c(=N)c3c21 (centres undefined),103% (inactive),–,105% (inactive),–,62.2%,246% (inactive),-3.16% (inactive),94.2% (inactive),4% (inactive),31.1% (inactive),-3.27% (inactive),3.56% (inactive),98.2% (inactive),-0.24 (inactive),7% (inactive),-4% (inactive),87.1% (inactive)
Cc1oc2ccc(OC(=O)c3cccs3)cc2c1C(=O)OC(C)C,91.2% (inactive),–,92.5% (inactive),115% (inactive),64.6%,205% (inactive),-4.52% (inactive),96% (inactive),1% (inactive),-19.3% (inactive),-7.21% (inactive),-4.85% (inactive),105% (inactive),-0.09 (inactive),2% (inactive),-4.99% (inactive),94.9% (inactive)
COc1ccc(C2C3C(C)=NN=C3CC(C)(O)C2C(C)=O)cc1 (centres undefined),99.5% (inactive),–,97.7% (inactive),94% (inactive),60.7%,265% (inactive),13.2% (inactive),103% (inactive),6% (inactive),-1.78% (inactive),12.8% (inactive),2.14% (inactive),101% (inactive),-0.21 (inactive),3% (inactive),-18.4% (inactive),96.9% (inactive)
COc1ccc(-c2nc(C)c(C(C)=O)n2O)cc1OC,92.6% (inactive),106% (inactive),114% (inactive),78.1% (inactive),52.4%,110% (inactive),5.49% (inactive),97.4% (inactive),2% (inactive),-10.4% (inactive),-13.1% (inactive),1.53% (inactive),103% (inactive),0.01 (inactive),11% (inactive),0% (inactive),–
Cc1cc(C(C)(C)C)c(O)c(C)c1CC1=NCCN1,103% (inactive),116% (inactive),114% (inactive),94.1% (inactive),62.9%,297% (inactive),-29.4% (inactive),93.7% (inactive),1% (inactive),8.56% (inactive),-0.66% (inactive),0.6% (inactive),106% (inactive),0.34 (inactive),12% (inactive),7.37% (inactive),–
O=C1NC2(Nc3ccccc31)C(=O)Nc1ccc(Br)cc12 (centres undefined),91.7% (inactive),127% (inactive),102% (inactive),85.8% (inactive),72%,220% (inactive),-3.24% (inactive),102% (inactive),2% (inactive),-4.23% (inactive),1.97% (inactive),1.05% (inactive),98.7% (inactive),-0.13 (inactive),9% (inactive),0% (inactive),–
O=P(O)(O)CP(=O)(O)O,91.9% (inactive),–,90.5% (inactive),123% (inactive),61.8%,178% (inactive),22.7% (inactive),93% (inactive),0% (inactive),-17.7% (inactive),-22.1% (inactive),-0.51% (inactive),101% (inactive),0 (inactive),-3% (inactive),28.5% (inactive),122% (inactive)
O=C1NCC2=C1C(c1ccccc1)Nc1ccccc1N2 (centres undefined),94.6% (inactive),112% (inactive),102% (inactive),75.9% (inactive),65.6%,205% (inactive),9.37% (inactive),100% (inactive),1% (inactive),-9.09% (inactive),1.06% (inactive),-0.53% (inactive),102% (inactive),0.16 (inactive),7% (inactive),-4.09% (inactive),–
OCCN(CCO)c1ccc2ccccc2c1,96.5% (inactive),–,99.6% (inactive),96.5% (inactive),66.7%,267% (inactive),0.94% (inactive),98.1% (inactive),2% (inactive),-2.38% (inactive),-3.97% (inactive),4.81% (inactive),103% (inactive),-0.21 (inactive),10% (inactive),5.6% (inactive),98.9% (inactive)
CC(=O)OCC1OC(n2ccc(=O)[nH]c2=O)C(O)C1O (centres undefined),100% (inactive),–,122% (inactive),102% (inactive),60.2%,42.8% (inactive),-12.9% (inactive),97.6% (inactive),1% (inactive),-2% (inactive),-6.88% (inactive),-3.65% (inactive),97.7% (inactive),-0.26 (inactive),9% (inactive),-1.71% (inactive),101% (inactive)
COc1ccc(C(=O)Nc2ccccc2C(=O)NCCCn2ccnc2)cc1,91.3% (inactive),115% (inactive),93.9% (inactive),75.4% (inactive),59.2%,82.8% (inactive),1.61% (inactive),101% (inactive),5% (inactive),-7.51% (inactive),7.74% (inactive),-1.7% (inactive),104% (inactive),0.23 (inactive),12% (inactive),-4.91% (inactive),–
COc1ccc(CN(C)CCc2ccccn2)cc1OC,104% (inactive),–,102% (inactive),74.3% (inactive),55.5%,91.8% (inactive),-15.4% (inactive),95.8% (inactive),3% (inactive),6.81% (inactive),-9.53% (inactive),20.5% (active),98.7% (inactive),-0.03 (inactive),2% (inactive),-28% (inactive),90.6% (inactive)
CC1(C)C2CCC1(C)C(OCC[N+](C)(C)CC(=O)OC1CCCCC1)C2 (centres undefined),88% (inactive),104% (inactive),104% (inactive),78.1% (inactive),70%,196% (inactive),12.3% (inactive),95.2% (inactive),-4% (inactive),-4.15% (inactive),-2.94% (inactive),3.18% (inactive),109% (inactive),-0.06 (inactive),6% (inactive),-5.73% (inactive),–
COc1cccc(N2CC(O)=C(c3nc4ccccc4c(=O)[nH]3)C2=N)c1,97.9% (inactive),130% (inactive),116% (inactive),75.9% (inactive),58.4%,140% (inactive),11.3% (inactive),106% (inactive),5% (inactive),20.8% (inactive),2.43% (inactive),8.28% (inactive),103% (inactive),-0.2 (inactive),14% (inactive),2.46% (inactive),–
O=C1C2C3C=CC(C4CC34)C2C(=O)N1/N=C/c1ccc(-c2ccc([N+](=O)[O-])cc2)o1 (centres undefined),103% (inactive),–,101% (inactive),85.4% (inactive),57.9%,153% (inactive),-0.43% (inactive),95.5% (inactive),4% (inactive),25.8% (inactive),14.3% (inactive),1.6% (inactive),102% (inactive),0.19 (inactive),7% (inactive),0% (inactive),87.7% (inactive)

# Source: PubChem BioAssay
